Most compounds without a hit are left out; they make up all but 2.2% or so of the library.
APP transl inh: APP translation inhibition | SH-SY5Y APP 5'UTR-luciferase reporter, luminescence | inhibition, % at 2 µM | 190,000 tested, 0.82% active | AID 1285;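 active = inhibition above a set limit, derived from the sample mean plus 3 SD, cut at about 45% in these data; inconclusive = one replicate passes the limit while the other fails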
IEC-6 tox-1: counter-screen for KLF5 inhibitors: cytotoxicity in IEC-6 cells. inhibition, % at 5 µM. 290,000 tested, 0.78% active. IEC-6 cytotoxicity, luminescence viability; in the data active = inhibition above about 22%;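 note: 0% = plate median of test compound wells and 100% = cytotoxic reference compound wells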
Ba/F3 V617F tox: lowers viability of Ba/F3 cells expressing EpoR and JAK2V617F; ATP luminescence; inhibition, % at 5.6 µM; 220,000 tested, 1.1% active; AID 1446;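 active = inhibition above the campaign mean plus 3 SD over all tested compounds, cut at about 24% in these data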;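 note: cytokine-independent growth of Ba/F3 cells driven by EpoR plus mutant JAK2; 0% = DMSO-treated cells and 100% = JAK inhibitor I control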
aSyn 5UTR inh: MLPCN primary screen, SNCA 5' untranslated region; alpha-synuclein 5'UTR reporter, inhibitor activity; inhibition, % (tested at 7.5 µM); 300,000 tested, 0.82% active; AID 1813; in the data active = inhibition above about 60%; inconclusive = no clear call, values can overlap the other calls;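 note: H4 neuroglioblastoma cells stably carrying SNCA 5'UTR luciferase fusion; 0% = DMSO wells and 100% = positive control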
BaF3 parental: parental Ba/F3 viability inhibition as JAK2V617F counter-screen | AID 1486 | CellTiter-Glo ATP luminescence | inhibition, % at 5.6 µM | 220,000 tested, 1.1% active;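 active = inhibition above a per-campaign cutoff, the mean inhibition of all tested compounds plus 3 SD, cut at about 27% in these data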;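 note: 0% = DMSO wells and 100% = JAK Inhibitor I control wells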
KLF5 inhibitor: suppresses KLF5 promoter-driven expression; DLD-1 KLF5 promoter-luciferase reporter, luminescence; inhibition, % at 5 µM; 290,000 tested, 0.23% active;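 active = inhibition above a per-plate limit of that plate's mean compound inhibition plus 3 SD, cut at about 60% in these data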;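 note: 0% = DMSO wells and 100% = LY294002 at 200 µM; higher means less KLF5 promoter-driven luciferase light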
KLF5 inh confirm: confirmation of KLF5 inhibitors | inhibition, % at 4 µM | shares compounds with KLF5 inhibitor | DLD-1 KLF5 promoter firefly luciferase reporter, luminescence | 610 tested, 79% active;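 active = inhibition above a set limit taken from the earlier primary screen, cut at about 63% in these data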;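 note: 0% = DMSO wells and 100% = LY294002 at 200 µM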
IEC-6 tox-2: rat IEC-6 cytotoxicity, KLF5 inhibitor counter-screen | shares compounds with KLF5 inhibitor | IEC-6 rat intestinal cells, viability luminescence | inhibition, % at 4 µM | 610 tested, 56% active | AID 1905; in the data active = inhibition above about 23%;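 note: cells exposed to compounds for 48 hours before viability read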
Numbers without * were called inactive; ? = inconclusive; . = no result shown.

SMILES	APP transl inh	IEC-6 tox-1	Ba/F3 V617F tox	aSyn 5UTR inh	BaF3 parental	KLF5 inhibitor	KLF5 inh confirm	IEC-6 tox-2
COCCNC(=O)Cc1c(C)c2c(cc(C)c3c(C)coc32)oc1=O	.	0	.	-15	.	-52	.	.
COc1cccc(/C=N/Nc2ncccc2[N+](=O)[O-])c1OC	.	12	17	92*	14	81*	30	23*
O=C(Nc1ccc(N2CCCCC2)cc1)c1ccccn1	41	19	22	114*	19	104*	100*	12
CC1=NN(c2ccccc2)C(=O)/C1=C\C=C\c1ccccc1	.	2	-3	-127	1	-38	.	.
C=CCN(CC=C)C(=O)C(=O)c1ccn(-c2c(C)csc2C(=O)OC)c1	-16	-2	2	8	7	-7	.	.
CCOC(=O)Cn1c(=O)c2c(nc(Br)n2Cc2ccccc2)n(C)c1=O	-2	1	-3	.	2	10	.	.
CC(=O)Nc1ccc(NS(=O)(=O)c2ccc(-c3cnc(C4CC4)o3)cc2)cc1	.	5	.	-9	.	-13	.	.
O=C(c1cc(-c2ccccc2Cl)on1)N1CCCC1	.	3	.	24	.	74*	65*	-8
CC(C)(C)c1ccc(C(=O)Nc2sc3c(c2C(=O)O)CCC3)cc1	-14	6	8	95*	11	78*	75*	-2
Cc1ccc(C(=O)O/N=C(\N)c2ccccn2)c(Cl)c1	.	3	.	108*	.	96*	75*	8
CC(C)C(=O)Nc1ccc2c(c1)Cc1cc(NC(=O)C(C)C)ccc1-2	.	6	.	-16	.	-1	.	.
Cc1nn(-c2nc3ccccc3[nH]2)c(=O)c2ccccc12	74*	85*	83*	115*	87*	110*	105*	63*
COc1ccc(-n2ncc3c(N(C)C4CCCCC4)ncnc32)cc1	.	5	.	94*	.	74*	64*	1
Cc1ncc(CO)c(/C=N/NC(=O)c2cc3c(s2)CCCC3)c1O	27	-1	4	36	-2	37	.	.
O=C(N/N=C/c1cc(Cl)ccc1O)c1ccncc1	.	3	2	-2	2	70*	88*	-4
Cc1ccc(C#N)c(SCc2cc3c(cc2Cl)OCO3)n1	-19	-2	-3	-9	-3	-2	.	.
Oc1cccc(C(Nc2nccs2)c2ccc3cccnc3c2O)c1 (stereo unspecified)	73*	48*	68*	132*	65*	74*	92*	63*
O=C(c1ccccc1)c1cc([N+](=O)[O-])ccc1N1CCOCC1	92*	80*	71*	101*	74*	74*	72*	58*
O=C(CNC(=O)c1ccc2c(c1)OCCO2)N/N=C/c1ccc([N+](=O)[O-])cc1	.	-10	.	5	.	-11	.	.
Cn1cc(Br)c(NS(=O)(=O)c2ccc(Cl)s2)n1	.	8	-3	-3	2	5	.	.
COC(=O)c1nn(-c2ccc3c(c2)CCN3C(C)=O)cc1O	23	2	5	91*	7	75*	78*	9
CC(=O)Nc1ccc(OCC(=O)NC(C)C(C)C)cc1 (stereo unspecified)	-22	4	0	-5	2	-19	.	.
CN=c1scc(-c2cccs2)n1/N=C/c1ccccc1O	53*	-13	-1	103*	9	108*	95*	-6
CC(C)Oc1ccccc1C1CC(=O)Nc2cc3c(cc21)OCO3 (stereo unspecified)	92*	84*	73*	91*	75*	87*	83*	64*
CCCCC(=O)NC(c1ccc(C(C)C)cc1)c1ccc2cccnc2c1O (stereo unspecified)	.	16	.	112*	.	69*	80*	46*
SMILES	APP transl inh	IEC-6 tox-1	Ba/F3 V617F tox	aSyn 5UTR inh	BaF3 parental	KLF5 inhibitor	KLF5 inh confirm	IEC-6 tox-2
Cc1n[nH]c(C)c1C(=O)CC1(O)C(=O)N(Cc2ccccc2)c2ccc(Br)cc21 (stereo unspecified)	8	1	1	10	11	1	.	.
COc1cc(C(=O)NC2CCCc3ccccc32)cc(OC)c1OC (stereo unspecified)	.	-2	.	10	.	-3	.	.
CCCCCCCCCCCCOC(=O)C[N+](C)(C)C	.	-4	8	15	12	-9	.	.
O=C(CN1C(=O)NC2(CCCC2)C1=O)Nc1ccccc1F	0	5	2	-12	4	109*	1	-7
CCOC(=O)c1sc(NC(=O)c2cc3c(s2)CCC(C)C3)nc1C (stereo unspecified)	-16	0	-1	-101	3	86*	88*	9
Cc1ccc(-n2c(-c3ccc(Br)cc3)c[n+]3c2CCc2ccc4cccnc4c2-3)cc1	3	56*	97*	86*	91*	69*	111*	50*
CC(C)Sc1nnc(NC(=O)c2ccc3c(c2)OCO3)s1	.	0	.	-118	.	-136	.	.
